This is a sample that favours compounds with a hit; in the whole collection about 21% have one here.
Pf growth 96h = P. falciparum growth inhibition at 96 hour, primary screen for plastid delayed-death inhibitors; P. falciparum luciferase reporter growth, 96 h; Potency, µM (titrated, usually from 28.7 µM), for inactives: top-dose activity change, negative = inhibition, usual class: inhibitors; hit rate 6.9% among 320,000; also: potency is read from the fitted curve at half-maximal effect; % is scaled to controls: 0 for no effect and ±100 for the full control effect
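Compounds incubated with erythrocytes infected by luciferase-expressing P. falciparum (2% hematocrit, 0.05% parasitemia final) for 96 hours, 37 C in 5% CO2. Growth inhibition scored as decreased luciferase luminescence.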
Pf growth 48h = inhibits P. falciparum growth in the first generation, 48 h | hit rate 5.9% among 310,000 | P. falciparum luciferase growth in erythrocytes, 48 h | Potency, µM (top dose mostly 28.7 µM), for the others: at the top dose activity change, negative = inhibition, usual class: inhibitors; also: potency is read from the fitted curve at half-maximal effect; % is scaled to controls: 0 for no effect and ±100 for the full control effect
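First compound was added to culture medium, then infected red cells at 0.1% parasitemia and 2% hematocrit (final). After incubation at 37 C under 5% CO2, luciferase detection reagent was dispensed and light output recorded.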
Shiga inhibitor = blocks Shiga toxin action in Vero cells. hit rate 9.2% among 290,000. inhibition, % at 38.7 µM. Vero cells, Shiga toxin protein synthesis inhibition reporter; in the data active = inhibition mostly above about 28%, no sharp cut-off; inactive = mostly below about 43%; also: 0% is about no effect
CHX counter = affects cycloheximide protein synthesis inhibition readout, counter-screen | cell reporter, cycloheximide protein synthesis inhibition counterscreen | max response, % | hit rate 12% among 300,000 | AID 2314; in the data active = max response mostly above about 13%, no sharp cut-off; inactive = mostly below about 14%; also: read at 38.3 µM for the half of the compounds with a filed dose; 0% is about no effect
Sm TGR inh = inhibitors of Schistosoma mansoni thioredoxin glutathione reductase. hit rate 3% among 360,000. Potency, µM (highest dose often 114 µM), inactives show at the top dose activity change, negative = inhibition, usual class: inhibitors. purified TGR, DTNB reduction, TNB absorbance 405 nm; also: potency is read from the fitted curve at half-maximal effect; % is scaled to controls: 0 for no effect and ±100 for the full control effect; nearly all actives have a fitted effect of over 60% in size
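TGR 20 nM + NADPH 100 uM (dispensed conc.), cpd preinc 15 min RT; start with NADPH (500 uM addition) then DTNB (15 mM addition). Kinetic TNB absorbance, 405 nm filter. Four-parameter Hill fit across titration.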
NS1 inh = inhibitors of influenza NS1 protein function. Potency, µM (titrated, usually from 46.1 µM), without a hit: top-dose activity, positive = more growth. hit rate 0.4% among 270,000; calls by dose curve; also: potency is read from the fitted curve at half-maximal effect; actives are rising curves; nearly all actives have a fitted effect of over 50% in size
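In this qHTS, NS1 from influenza A is expressed in budding yeast, where it slows growth. Cells are switched from glucose to 2% galactose medium (pH 6.0, -URA), treated with compound, and growth recovery is read at OD600.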
Numbers without * were called inactive. Unless noted, calls follow the shape of the dose curve; as a rule, active = well fitted curve in the direction sought with a large enough effect; inconclusive = small, poorly fitted or top-dose-only effect, or another doubt; inactive = no such curve, though single readings can be large; an effect the other way counts as inactive or inconclusive.

O=C(O)CC1CCCC(c2ccccc2)C1=O (centres undefined) was read as Pf growth 96h 13.1µM*, Pf growth 48h -5.6%, Shiga inhibitor -1.8, CHX counter 1.2, Sm TGR inh 1.8% and NS1 inh -7.7%.
COCC(=O)n1nc(-c2ccccc2)nc1NCc1cccs1 was read as Pf growth 96h 27.9%, Pf growth 48h 25.9%, Shiga inhibitor 62.6*, CHX counter 33.2*, Sm TGR inh -2.5% and NS1 inh 0.2%.
`CCN(CC)S(=O)(=O)c1ccc(C(=O)NCC(c2cccs2)N2CCOCC2)cc1` (centres undefined) gave Pf growth 96h inconclusive, Pf growth 48h -14.2%, Shiga inhibitor -9.0, CHX counter 0.6, Sm TGR inh -7.9% and NS1 inh -13.2%.
`NC(N)=N/N=C\c1ccc(C2CCNCC2)cc1` gave NS1 inh -1.0%.
`O=C(Nc1ccc(S(=O)(=O)Nc2ccccc2)cc1)C1CC1` gave Pf growth 96h -0.7%, Pf growth 48h 4.8%, Shiga inhibitor -1.4, CHX counter -3.1, Sm TGR inh 9.3% and NS1 inh -3.3%.
Screening COc1ccccc1NC(=O)C(CC(C)C)NC(=O)C1CCCCC1 (centres undefined) returned Pf growth 96h 8.28µM*, Shiga inhibitor -10.9, CHX counter 2.8, Sm TGR inh 2.2% and NS1 inh -5.0%.
Screening O=C(NNS(=O)(=O)c1ccc(C(=O)NC2CCCC2)cc1)c1ccncc1 returned Pf growth 96h -10.1%, Pf growth 48h 15.8%, Shiga inhibitor -8.3, CHX counter -2.2 and Sm TGR inh 4.7%.
Cc1ccc(SCc2nc(-c3ccccn3)no2)cc1 was read as Pf growth 96h -3.2%, Pf growth 48h 139.3%, Shiga inhibitor 69.2*, CHX counter 25.0*, Sm TGR inh -5.7% and NS1 inh -53.5%.
Screening Cc1oc(-c2cccc(Br)c2)nc1Cn1c(=O)cc(-c2ccccc2)c2c(C)nn(C)c21 returned Sm TGR inh 1.6%.
Screening CC(C)(C)c1csc(NC(=O)Nc2ccccc2)n1 returned Pf growth 96h 19.5%, Pf growth 48h 13.5%, Shiga inhibitor 72.1*, CHX counter 50.9* and Sm TGR inh 4.1%.
Screening COc1ccc(/C=C/c2c([N+](=O)[O-])c(=O)n(C)c(=O)n2C)cc1 returned Pf growth 96h 13.1µM*, Pf growth 48h inconclusive, Shiga inhibitor -10.2, CHX counter 0.6 and Sm TGR inh 6.8%.
Screening Cc1cc(C(C)(C)C)cc(C)c1CCNC(=O)c1c(C)noc1C returned Pf growth 96h 8.28µM*, Pf growth 48h 13.1µM* and Sm TGR inh -0.2%.
CCCCN1C(=O)c2ccc(C(=O)NCc3ccco3)cc2C1=O was read as Pf growth 96h -22.1%, Pf growth 48h -1.9%, Shiga inhibitor 15.2, CHX counter 4.7, Sm TGR inh -4.3% and NS1 inh -5.0%.
`Cc1ccc(NC(=O)C2=NNC(=O)CC2)cc1F` gave Pf growth 96h 53.7%, Pf growth 48h 94.8%, Shiga inhibitor 59.9*, CHX counter 34.9*, Sm TGR inh -0.7% and NS1 inh -2.7%.
Screening O=C(NCc1ccc(F)cc1)c1cnccn1 returned Pf growth 96h 41.0%, Pf growth 48h 29.6%, Shiga inhibitor 18.8, CHX counter 10.5*, Sm TGR inh 1.4% and NS1 inh -2.2%.
`COc1cc(OC)c2c(c1)OC(=O)CC2c1ccc(C)cc1` (centres undefined) gave Shiga inhibitor inactive and CHX counter 14.3.
For COc1ccc(C)cc1S(=O)(=O)N1CCN(c2cccc(Cl)c2)CC1 the results were Sm TGR inh 8.8%.
For COc1ccc(N2C(=O)NC(=O)/C(=C/c3ccc([N+](=O)[O-])s3)C2=O)cc1 the results were Pf growth 96h 38.5%, Pf growth 48h 17.1%, Shiga inhibitor -7.3, CHX counter 9.7, Sm TGR inh 7.08µM* and NS1 inh -41.1%.
For COc1ccc(NC(=O)CSc2ncc(-c3ccc(Cl)cc3)[nH]2)cc1OC the results were Sm TGR inh 0.9%.
`CCN1CCN(c2ccc(NC(=O)c3ccco3)cc2)CC1` gave Pf growth 96h 4.9%, Pf growth 48h 85.6%, Shiga inhibitor 34.1*, CHX counter 42.2*, Sm TGR inh 3.2% and NS1 inh 9.8%.
`Cc1ccc(-c2nn3c(C)nnc3c3ccccc23)cc1S(=O)(=O)NC(C)c1ccccc1` (centres undefined) gave Pf growth 96h 7.38µM*, Pf growth 48h inconclusive, Shiga inhibitor -4.5, CHX counter -2.6, Sm TGR inh -25.1% and NS1 inh -11.1%.
CC(C)c1ccc(S(=O)(=O)N2CCN(CC(=O)Nc3ccc(Cl)cc3F)CC2)cc1 was read as Pf growth 96h 31.9%, Pf growth 48h 28.3% and Sm TGR inh -9.9%.
CCC1CCc2sc(C(=O)NCC(c3ccc(OC)cc3)N3CCOCC3)cc2C1 (centres undefined) was read as Pf growth 96h inconclusive, Pf growth 48h 11.7µM* and Sm TGR inh -2.6%.
For O=C(COc1ccc(Br)cc1Br)Nc1ccc(S(=O)(=O)Nc2ncccn2)cc1 the results were Sm TGR inh 2.0%.
Screening Cc1cc2oc(=O)cc(CN3CCN(S(=O)(=O)c4cccs4)CC3)c2cc1C returned Pf growth 96h 7.38µM*, Pf growth 48h inconclusive, Shiga inhibitor -2.3, CHX counter -2.6, Sm TGR inh 4.9% and NS1 inh 6.9%.
CCCOc1ccc(CSC2=NCCN2)cc1[N+](=O)[O-] was read as Pf growth 96h inconclusive, Pf growth 48h 14.7µM*, Shiga inhibitor -3.2, CHX counter -3.4, Sm TGR inh 23.8% and NS1 inh 1.2%.
`COc1ccc2nc(NC(=O)Cn3cnc4c(=O)n(C)c(=O)n(C)c43)sc2c1` gave Pf growth 96h inconclusive, Pf growth 48h 17.3%, Shiga inhibitor 13.3, CHX counter -3.1, Sm TGR inh -5.1% and NS1 inh -4.1%.
O=C(/C=C/Nc1ccccc1O)c1ccco1 was read as Pf growth 96h 15.3%, Pf growth 48h 71.3%, Shiga inhibitor 63.1*, CHX counter 37.9*, Sm TGR inh 0.0% and NS1 inh -75.1%.
CC(C)(C)NC(=O)CSc1nc2ccccc2c(=O)[nH]1 was read as Pf growth 96h 77.1%, Pf growth 48h 11.7µM*, Shiga inhibitor 17.8, CHX counter 32.4*, Sm TGR inh 7.5% and NS1 inh 1.4%.
For CCN1CCN(c2ccc(NC(=O)c3ccc4c(c3)[nH]c(=O)n4Cc3ccc(F)cc3)cc2)CC1 the results were Pf growth 96h 13.1µM*, Pf growth 48h 7.38µM*, Shiga inhibitor 10.2, CHX counter -2.9, Sm TGR inh -4.6% and NS1 inh 27.9%.
For O=S(=O)(c1ccc(S(=O)(=O)N2CCC3(CC2)OCCO3)cc1)N1CCCC1 the results were Pf growth 96h 21.0%, Pf growth 48h inconclusive, Shiga inhibitor -2.3, CHX counter -4.1, Sm TGR inh -0.3% and NS1 inh -65.6%.

Screens (PubChem)
